The list is not random: actives were taken first. Their share in the collection is about 6%.
PLK1 PBD block: qHTS for Inhibitors of PLK1-PDB (polo-like kinase 1 - polo-box domain): Primary Screen | Plk1 PBD binding of FITC phosphopeptide, fluorescence polarization | 360,000 compounds, 2.8% hits | Potency, µM, without a hit: max response, negative = inhibition, hits mostly inhibitors | AID 720504, 2013; note: series mostly up to about 57 µM; nearly all actives have a fitted effect of over 65% in size
Target sequence (P53350 whole entry, looked up, the tested form may be a part): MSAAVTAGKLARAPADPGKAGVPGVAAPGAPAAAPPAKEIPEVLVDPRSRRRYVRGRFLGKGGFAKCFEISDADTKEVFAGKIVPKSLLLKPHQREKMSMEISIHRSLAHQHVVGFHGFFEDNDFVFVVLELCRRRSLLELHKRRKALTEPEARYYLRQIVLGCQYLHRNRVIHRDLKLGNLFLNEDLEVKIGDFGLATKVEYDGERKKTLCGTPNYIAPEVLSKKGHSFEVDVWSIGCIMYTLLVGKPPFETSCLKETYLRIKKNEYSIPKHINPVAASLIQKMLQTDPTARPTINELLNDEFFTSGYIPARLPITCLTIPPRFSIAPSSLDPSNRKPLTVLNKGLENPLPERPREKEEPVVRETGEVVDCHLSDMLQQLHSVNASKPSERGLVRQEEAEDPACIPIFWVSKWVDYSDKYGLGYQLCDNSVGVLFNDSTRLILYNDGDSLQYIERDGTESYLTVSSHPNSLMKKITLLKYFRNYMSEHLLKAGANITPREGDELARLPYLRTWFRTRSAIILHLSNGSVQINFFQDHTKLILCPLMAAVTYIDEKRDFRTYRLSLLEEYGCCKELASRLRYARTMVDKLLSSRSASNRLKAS
Tau fibril ThT: qHTS for Inhibitors of Tau Fibril Formation, Thioflavin T Binding; Potency, µM (doses to about 57.4 µM), for the others: at the top dose activity, negative = inhibition, actives largely listed as inhibitors; AID 1460, 2008; 270,000 compounds, 2.1% hits; Microtubule-associated protein tau (Homo sapiens), P10636; recombinant tau K18 P301L, heparin-induced fibrillization, ThT fluorescence; note: nearly all actives have a fitted effect of over 55% in size
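K18 P301L tau (15 uM + 0.24 uM Alexa 594-tagged), heparin 20 uM, NaOAc pH 7, 6 h 37 C; ThT 30 uM, 1 h RT, ex 450/em 510 nm.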
VDR inhibitor: Inhibitors of the vitamin D receptor (VDR): qHTS | Vitamin D3 receptor (Homo sapiens), P11473 | VDR-SRC2-3 peptide fluorescence polarization, 2 h | Potency, µM, inactives show max response, negative = inhibition, hits mostly inhibitors | 400,000 compounds, 0.93% hits
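Reagent solutions, kept cold and dark, are dispensed first; compounds are then pinned in at 23 nl, plates briefly spun, and incubated 2 h at ambient temperature. Inhibition of VDR–SRC2-3 peptide binding is read by fluorescence polarization.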
Tau FP inhib: qHTS for Inhibitors of Tau Fibril Formation, Fluorescence Polarization; Microtubule-associated protein tau (Homo sapiens), P10636; K18 P301L tau heparin fibrillization, Alexa594 FP, 6 h; Potency, µM (highest dose often 57.7 µM), for inactives: at the highest dose activity, negative = inhibition, most hits filed as inhibitors; 280,000 compounds, 0.39% hits; AID 1468, 2008; note: nearly all actives have a fitted effect of over 55% in size
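Human tau K18 […] P301L fragment, 15 uM unlabeled plus 0.24 uM Alexa 594-labeled tau (final), with compound and 20 uM heparin in 100 mM sodium acetate pH 7; 6 hr at 37 C, then Alexa 594 FP read.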
Sfp PPTase inh: qHTS Assay for Inhibitors of Bacillus subtilis Sfp phosphopantetheinyl transferase (PPTase); Potency, µM, for the others: largest response in the series, negative = inhibition, actives largely listed as inhibitors; Biochemical Sfp PPTase activity, qHTS; 310,000 compounds, 3.5% hits; AID 1490, 2009;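 note: the enzyme is Sfp with the accession as filed and its product quenches rhodamine fluorescence; 0% = enzyme reaction without inhibitor and -100% = no enzyme wells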
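After 15 min at room temperature with compound, 15 nM Sfp received 5 uM rhodamine-CoA plus 12.5 uM BHQ-2-ybbR (50 mM Hepes pH 7.6, 10 mM MgCl2). Rate came from the fluorescence difference over 30 min, ex 525/em 598 nm.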
Tau fluor cs: Counterscreen qHTS for Inhibitors of Tau Fibril Formation, Fluorescence Polarization; tau K18 P301L (four-repeat tau fragment) Alexa594 fluorescence, heparin fibrillization; Potency, µM (titrated, usually from 57.7 µM), inactives show at the highest dose activity change, negative = decrease; 280,000 compounds, 0.93% hits; note: nearly all actives have a fitted effect of over 55% in size
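Human K18 P301L tau (15 uM unlabeled plus 0.24 uM Alexa 594-labeled, final) in 100 mM sodium acetate pH 7 was mixed with compound and 20 uM heparin and incubated 6 hr at 37 C.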
Active calls of the source: *; u = inconclusive; x = no result shown; [ ] = another dose, or the depositor's remark. Calls come from the whole dose curve; as a rule, active = well fitted curve in the direction sought with a large enough effect; inconclusive = small, poorly fitted or top-dose-only effect, or another doubt; inactive = no such curve, though single readings can be large; an effect the other way counts as inactive or inconclusive. Unless noted, % is set by controls: 0 for no effect and ±100 for the full control effect; potency is the fitted concentration of half-maximal effect.

SMILES	PLK1 PBD block	Tau fibril ThT	VDR inhibitor	Tau FP inhib	Sfp PPTase inh	Tau fluor cs
COc1ccc(CNC(=O)CSc2nnc(C)c3c(C)n(-c4ccccc4)nc23)c(OC)c1	x	-18%	-2%	0%	x	-8%
Cc1cccc(-c2noc(-c3cccnc3NCc3ccccc3Cl)n2)c1	x	-8%	0%	-3%	x	-20%
COC(=O)c1ccc(C(NC(=O)OCc2ccccc2)/C(=C/[C@@H](C)C(=O)NCc2cc(F)cc(F)c2)c2cccnc2)cc1 (stereo not given in full)	x	3%	x	7%	31%	-6%
C=CCNC(=O)N1CCc2nc(COc3ccccc3)c3c(c2C1)CO[C@@H](C)C3	x	-5%[11.5 µM]	x	-1%[11.6 µM]	3%	-9%[11.6 µM]
CC(C)c1ccc(CN2CCC(C(=O)NCc3cccnc3)CC2)cc1	-6%	-15%	51%	-2%	79µM*	-7%
CCOC(=O)C1(CCCc2ccccc2)CCN(C(=O)c2cc(C)nn2CC)CC1	-5%	x	-12%	x	0%	x
O=C(/C=C/c1ccc([N+](=O)[O-])cc1)NCCc1ccccc1	17µM*	u	u	-5%	-4%	-15%
O=C(Nc1cccc2cccnc12)c1ccc(Br)cc1	x	x	11%	x	x	x
O=C(CSc1nnc(-c2ccncc2)n1Cc1ccco1)c1ccc(Cl)cc1	-22%	u	u	u	22µM*	-23%
CCNC(=S)N/N=C/c1ccccc1[N+](=O)[O-]	-11%	4%	-21%	5%	0%	0%
O=C(N/C(=C/c1ccc(Cl)cc1)c1nc2ccccc2[nH]1)c1ccco1	1%	-18%	11%	2%	21%	-7%
S=c1[nH]nc(-c2ccco2)n1/N=C/c1ccc(Cl)c(Cl)c1	9.5µM*	u	-21%	7%	-9%	-21%
Cc1ccsc1/C=N/Nc1ncnc2nc[nH]c12	-5%	10%	-2%	-2%	50µM*	9%
CC(=O)Nc1ccc(S(=O)(=O)NNC(=O)COc2ccc(C)cc2)cc1	-6%	2%	-8%	3%	1%	1%
CC(C)C[C@H](NC(=O)[C@@H]1CCC(=O)N1)C(=O)N[C@@H](Cc1ccc(O)cc1)C(=O)N[C@@H](CCC(=O)O)C(=O)N[C@@H](CC(N)=O)C(=O)N[C@@H](CCCCN)C(=O)N1CCC[C@H]1C(=O)N[C@@H](CCCN=C(N)N)C(=O)N[C@@H](CCCN=C(N)N)C(=O)N1CCC[C@H]1C(=O)N[C@@H](Cc1ccc(O)cc1)C(=O)O	x	x	1%	x	15%	x
Oc1c(Cl)cc(Cl)cc1C=Nc1cc(C(F)(F)F)ccc1N1CCc2ccccc2C1	-16%	28µM*	-1%	u	-7%	-28%
Cc1cccc(-c2nc(SCC(=O)Nc3ccc4c(c3)OCCO4)c(-c3ccccc3)[nH]2)c1	x	-14%	-7%	2%	x	8.9µM*[quencher]
Cc1ccc(-c2csc(=S)[nH]2)cc1	u	u	u	-11%	35µM*	-11%
CC1=NNC(=O)C1C(c1ccc(Cl)cc1)C(C#N)C#N (stereo not given)	21µM*	-25%	79µM*	-4%	-13%	-13%
N#Cc1ccc(-c2csc(NC3=NCCCCC3)n2)cc1	-17%	6%	6%	-1%	-11%	-2%
Cc1ccccc1N(CC(=O)NCCSCc1ccco1)S(C)(=O)=O	-7%	-16%	18%	-9%	20µM*	-6%
COc1cc(-c2cc(C(=O)Nc3ccc(S(N)(=O)=O)cc3)c3ccccc3n2)cc(OC)c1OC	-9%	x	6%	x	15%	x
CCCCCCCC/C=C/CCCCCCCC(=O)NCCOP(=O)(O)O	x	x	28µM*	x	4%	x
COc1cc2c(cc1OC)CN(C(=O)c1cccc([N+](=O)[O-])c1)CC2	27µM*	-11%	79µM*	1%	18%	-10%
